The list is not random: actives were taken first. Their share in the collection is about 7.4%.
SNCA expr inhib: SNCA gene expression inhibition. HEK-293 SNCA-luciferase knock-in, luminescence, 24 h. Potency, µM (highest dose often 57.2 µM), for inactives: at the top dose activity change, negative = inhibition, most hits filed as inhibitors. 140,000 tested, 0.17% active. AID 1671194;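 further: plate controls were DMSO cells for no effect and cell-free wells for full effect; nearly all actives have a fitted effect of over 45% in size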
HEK cytotox: cytotoxic compounds in HEK 293 cells; Potency, µM (titrated, usually from 115 µM), for inactives: at the highest dose activity change, negative = cytotoxicity, usual class: inhibitors; HEK 293 viability, ATP luminescence (CellTiter-Glo), 48-72 h; 94,000 tested, 6.6% active; further: nearly all actives have a fitted effect of over 60% in size
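qHTS cytotoxicity; HEK 293, 250 cells/well; compound pinned; 48 or 72 hr, 37 degree Celsius, 5% CO2, 95% humidity; CellTiter-Glo, 10 min RT; luminescence (ATP).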
HEK293 viab: cell viability loss counter-screen. HEK-293-SNCA-luc viability, GF-AFC fluorescence, 24 h. Potency, µM (top dose mostly 57.1 µM), for inactives: at the highest dose activity change, negative = cytotoxicity, hits mostly cytotoxic. 150,000 tested, 0.12% active. AID 1671193;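 further: 0% = DMSO-treated cells and -100% = medium-only wells without cells; nearly all actives have a fitted effect of over 30% in size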
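HEK-293-SNCA-luc cells (1500/well) plated 24 h, then exposed 24 h to a dilution series; GF-AFC added 30 min at 37C, fluorescence 405/540 nm; normalised to medium-only and DMSO wells, Hill fit.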
hNpr1 antagonist: human Npr1 receptor antagonism; P16066; HEK293 hNpr1 GloSensor cGMP, ANP-stimulated luminescence; Potency, µM (highest dose often 46.3 µM), for inactives: top-dose activity change, negative = inhibition, usual class: inhibitors; 76,000 tested, 1.6% active; AID 1347048; calls by dose curve; further: nearly all actives have a fitted effect of over 60% in size
Target sequence (P16066 whole entry, looked up): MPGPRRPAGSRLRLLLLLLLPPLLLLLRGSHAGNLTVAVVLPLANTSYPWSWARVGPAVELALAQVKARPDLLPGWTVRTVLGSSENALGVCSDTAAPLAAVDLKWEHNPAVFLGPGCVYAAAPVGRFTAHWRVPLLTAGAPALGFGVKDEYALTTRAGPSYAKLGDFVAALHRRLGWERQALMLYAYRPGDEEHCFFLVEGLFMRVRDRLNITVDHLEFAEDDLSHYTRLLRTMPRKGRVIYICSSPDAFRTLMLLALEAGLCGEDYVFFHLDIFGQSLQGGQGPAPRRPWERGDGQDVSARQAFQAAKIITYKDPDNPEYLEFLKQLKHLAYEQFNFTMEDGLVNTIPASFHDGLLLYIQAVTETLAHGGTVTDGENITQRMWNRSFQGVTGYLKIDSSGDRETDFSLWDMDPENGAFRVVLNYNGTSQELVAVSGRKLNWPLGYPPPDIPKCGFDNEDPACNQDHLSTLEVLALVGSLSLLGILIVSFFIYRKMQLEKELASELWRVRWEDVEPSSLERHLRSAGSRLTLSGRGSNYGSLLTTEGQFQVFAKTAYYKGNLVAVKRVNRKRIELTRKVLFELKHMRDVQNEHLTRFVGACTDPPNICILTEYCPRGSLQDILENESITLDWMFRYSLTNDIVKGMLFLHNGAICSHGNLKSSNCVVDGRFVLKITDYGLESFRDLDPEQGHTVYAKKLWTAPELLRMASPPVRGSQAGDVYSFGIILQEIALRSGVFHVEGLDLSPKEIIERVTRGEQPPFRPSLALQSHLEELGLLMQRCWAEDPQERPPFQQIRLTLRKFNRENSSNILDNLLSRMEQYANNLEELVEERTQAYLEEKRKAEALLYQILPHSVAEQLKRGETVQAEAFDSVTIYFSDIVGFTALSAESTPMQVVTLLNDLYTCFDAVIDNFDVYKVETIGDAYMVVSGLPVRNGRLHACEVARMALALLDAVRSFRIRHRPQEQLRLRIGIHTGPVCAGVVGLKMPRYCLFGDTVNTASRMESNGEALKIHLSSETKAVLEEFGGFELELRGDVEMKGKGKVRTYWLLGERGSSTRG
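HEK293 cells stably expressing human Npr1 and cGMP GloSensor pGS-40F, loaded 2 h with 2% GloSensor reagent, given compound 30 min at room temperature. Luminescence read before and 20 min after 0.1 nM hNppA.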
3T3 cytotox: kills NIH 3T3 cells; AID 1345082; 94,000 tested, 4.3% active; NIH 3T3 viability, CellTiter-Glo ATP luminescence, 48-72 h; Potency, µM (top dose mostly 96.7 µM), without a hit: at the highest dose activity change, negative = cytotoxicity, most hits filed as inhibitors; further: nearly all actives have a fitted effect of over 55% in size
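Cytotoxicity was measured by CellTiter-Glo ATP luminescence after 48 or 72 h compound exposure at 37 °C. Mouse NIH 3T3 fibroblasts were seeded at 400 cells/well and dosed by 23 nL pin transfer.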
Luciferase inh: inhibitors of firefly (Photinus pyralis) luciferase | AID 1347043 | 76,000 tested, 2.5% active | P08659 | purified P. pyralis luciferase, luminescence, biochemical | Potency, µM (titrated, usually from 115 µM), actives largely listed as inhibitors; further: nearly all actives have a fitted effect of over 65% in size
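Biochemical qHTS: compound (6-point titration) added to 10uM D-luciferin plus 10uM ATP in Tris acetate pH 7.5 buffer with Mg, Tween-20 and BSA, then purified enzyme at 10nM; light output imaged.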
The depositor's hits bear a star; i = inactive; ? = inconclusive; · = no result shown; ! = not confirmed by another sample; [ ] = dose if it differs, or a comment. Unless noted, the call rests on the fitted dose curve; in most records, active means well fitted curve in the direction sought with a large enough effect; inconclusive means small, poorly fitted or top-dose-only effect, or another doubt; inactive means no such curve, though single readings can be large; an effect the other way counts as inactive or inconclusive. Unless noted, on the % scale 0 is the no-effect control and ±100 the full control effect; potency means the concentration at half of the fitted maximal effect.

SMILES	SNCA expr inhib	HEK cytotox	HEK293 viab	hNpr1 antagonist	3T3 cytotox	Luciferase inh
CC(=O)Nc1cccc(-c2nc(-c3c(C)noc3C)cc3cc(C)oc23)c1	28.3%[87.6 µM]	79.4µM*	-9.1%[87.6 µM]	5.6%[70.6 µM]	39.8µM*	i
CCOc1ccc(CC(=O)N2CCC(Cc3nc(C(C)C)no3)CC2)cc1	31.8%	?	-5.1%	-14.6%	-28.3%	i
COc1ccc(NC(=O)O[C@@H]2CO[C@H]3[C@@H]2OC[C@@H]3NS(=O)(=O)c2ccc(NC(C)=O)cc2)cc1	7.8%	-5.7%	5.6%	-0.6%	?	44.7µM*
O=C(NC1CCCCC1)N1CCC(CCc2nc(C3CCOCC3)no2)CC1	-12.6%	?	-2.6%	·	?	·
O=C(CCc1ccc(CC2CCN(C(=O)NCC3CCCO3)CC2)cc1)NCC1CC1 (stereo unspecified)	-15.9%	?	?	·	?	·
O=C(C1CCN([S+](=O)([O-])c2cccc(C(F)(F)F)c2)CC1)N1CCC(N2CCOCC2=O)CC1	?	?	9.7%	·	-27.9%	·
Cc1nc2n(c1C(=O)Nc1cc(-c3ccc(F)cc3)[nH]n1)CCC(Nc1ccc(F)cc1)C2 (stereo unspecified)	?	?	-29.7%	-17.8%	31.6µM*	?
COc1ccc(-n2nc(C3CCN(Cc4ccc(C)cc4)CC3)[nH]c2=O)cc1	-6.6%	39.8µM*!	-11.6%	-14.4%	?	i
O=C(Nc1ccccc1)N1CCC(C(=O)N2CCC(N3Cc4ccccc4C3=O)CC2)CC1	-5.0%	?	7.2%	·	?	·
O=C(O)COc1ccc(-c2nccc3c2C(=O)N(Cc2cccc(C(F)(F)F)c2)CC(CNC(=O)c2cccc(Cl)c2)O3)cc1 (stereo unspecified)	-26.5%	·	2.2%	·	·	·
CNC(=O)[C@H]1C[C@]2(CCCCN(CCO)C2=O)N(C(=O)Nc2ccccc2)[C@H]1c1ccco1	·	1.4%	·	·	?	·
COCC(=O)N1CCC(Oc2nccnc2N2CCc3ccccc32)C1 (stereo unspecified)	133.0%	-1.1%	8.1%	0.0%	i	35.5µM*
CCc1cccc2c(C(CC(=O)NCCc3ccc(OC)c(OC)c3)c3cccc(F)c3)c[nH]c12 (stereo unspecified)	?	28.2µM*	-20.7%	-16.2%	?	i
Cc1cccc(CC(=O)N2CCC3(CCC(=O)N(CC4CC4)CC3)CC2)c1	-12.9%	-24.3%	-7.3%	·	?	·
CC(=O)Nc1ccc(CN2CCC3(CC2)CC(=O)c2ccccc2O3)cc1	40.1%	-15.2%	-4.2%	0.0%	?	i
CN(C)c1ccc(CN2CCC3(C2)C(=O)N(c2ccccc2)c2ccccc23)cc1 (stereo unspecified)	-18.7%	?	-26.5%	·	44.7µM*	·
COc1cccc(CC(=O)N2CCCN(c3cc(-c4ccccc4)[nH]n3)CC2)c1	?	35.5µM*	-19.9%	-17.7%	?	i
FC(F)(F)c1ccc(O[C@H]2COCCN(CC3CCCC3)C2)cc1	7.2%[87.6 µM]	112µM*	8.2%[87.6 µM]	-2.5%[70.6 µM]	89.1µM*	i
O=C(CC(c1ccc(Cl)cc1)c1c[nH]c2ccc([N+](=O)[O-])cc12)N1CCOCC1 (stereo unspecified)	-1.3%	39.8µM*	0.8%	?	?	i
COc1cccc(CN2Cc3nc(N(C)c4ccccc4)ccc3OCC2=O)c1	-12.4%[87.6 µM]	89.1µM*	-6.1%[87.6 µM]	?	?	?
CCOc1ccccc1NC(=O)C1CCN(c2cnc3nccnc3c2)CC1	-4.0%	-18.4%	2.3%	-11.5%	-31.6%	i
COC(=O)[C@@H]1Cc2c([nH]c3ccccc23)[C@H]2C[C@@H](NCc3cccnc3)C[C@@H](c3ccccc3)N21	?	22.4µM*	5.4%	-6.1%	?	i
Cc1ccc(-c2noc([C@@H]3C[C@@H](O)CN3CC3CC3)n2)cc1F	100.9%[87.6 µM]	?	1.6%[87.6 µM]	-5.0%[70.6 µM]	?	50.1µM*
